These results are taken from PubChem BioAssay AID687012 (National Center for Advancing Translational Sciences (NCATS), 2013).

Each structure is given as a SMILES string. Active and inactive are the calls of the source.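 The calls were made as follows: active = significant rise in the time treated SMA model mouse pups take to turn upright when laid on their backs; inactive = no significant rise in righting time.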

The test in a line: Extended Characterization of SMN2 Inhibitors: Righting Time Studies. The conditions noted are these: SMNdelta7 SMA mice, 50 mg/kg ip. The text has this:
Spinal muscular atrophy (SMA) is caused by insufficient levels of the survival motor neuron protein SMN. The SMN locus on chromosome 5q13 contains two inverted copies of SMN called SMN1 and SMN2 which are 99% identical at the amino acid level. SMN1 is a fully functional protein and SMN2 skips exon 7 90% of the time. Skipping of exon 7 produces non-functional protein product. 10% of the SMN2 protein includes exon 7 and is fully functional. In the SMA disease state, mutations in the SMN1 locus are the cause of the disease state. Because only 10% of SMN2 is of the fully functional form, it is not sufficient to overcome the deficiency produced by the loss of the SMN1 product. A therapy that either increase the amount of SMN2 product made or to increase the inclusion of exon 7 has been proposed for the treatment of SMA. We have previously filed a probe report and have now done further SAR and further characterized the resulting compounds in mice studies. Here we tested the new compound to see if there was an improval in righting time when administered to SMNdelta7 SMA mice. NIH Chemical Genomics Center [NCGC] NIH Molecular Libraries Probe Production centers Network [MLPCN] MLPCN Grant: R03 MH084179 Assay Submitter (PI): Elliot Androphy […]
`O=C(O)C1CCN(c2ncc(-c3ccc4c(c3)OCCCO4)s2)CC1`: the outcome was “active; yes”.
